From PubChem BioAssay (NCI)
The panel holds about 83,000 compounds, 20% with a hit somewhere; the sample as a whole holds those more often.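 In brief: 96-well plates, 48 h treatment, single concentration, percent growth endpoint.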 Unmarked numbers belong to inactive results. Activity calls are given as the source filed them. Rule for the calls: active = growth percent below 10; inactive = the rest.

Tests used:
Experiment in all cases: NCI-60 one-dose screen, 48 h (100 = growth as untreated, 0 = no growth, -100 = all killed)
[1] = tested on: SK-MEL-2 melanoma; settings: 10 µM unless noted
[2] = tested on: SN12C renal; settings: 10 µM unless noted
[3] = tested on: UO-31 renal; settings: 10 µM unless noted
[4] = tested on: TK-10 renal; settings: 10 µM unless noted
[5] = tested on: ACHN renal; settings: 10 µM unless noted
[6] = tested on: CAKI-1 renal; settings: 10 µM unless noted
[7] = tested on: A498 renal; settings: 10 µM
[8] = tested on: HL-60(TB) leukemia; settings: 10 µM unless noted
[9] = tested on: CCRF-CEM leukemia; settings: 10 µM unless noted
[10] = tested on: MOLT-4 leukemia; settings: 10 µM unless noted
[11] = tested on: SR leukemia; settings: 10 µM unless noted
[12] = tested on: RPMI-8226 leukemia; settings: 10 µM unless noted
[13] = tested on: OVCAR-8 ovarian; settings: 10 µM unless noted
[14] = tested on: OVCAR-5 ovarian; settings: 10 µM unless noted
[15] = tested on: OVCAR-4 ovarian; settings: 10 µM unless noted
[16] = tested on: SK-OV-3 ovarian; settings: 10 µM unless noted
[17] = tested on: OVCAR-3 ovarian; settings: 10 µM unless noted
[18] = tested on: HS 578T breast; settings: 10 µM unless noted
[19] = tested on: IGROV1 ovarian; settings: 10 µM unless noted

Row | Compound | growth [1] | growth [2] | growth [3] | growth [4] | growth [5] | growth [6] | growth [7] | growth [8] | growth [9] | growth [10] | growth [11] | growth [12] | growth [13] | growth [14] | growth [15] | growth [16] | growth [17] | growth [18] | growth [19]
1 | COC(=O)C1OC(Oc2ccc(N(CCCl)CCCl)cc2)C(OC(C)=O)C(OC(C)=O)C1OC(C)=O (configuration not stated) | 109% | 62.4% | 73.1% | 92.5% | 27.4% | 3.7% (active) | 104% | 40.1% | 37.2% | 37.3% | 4.19% (active) | 96.6% | 84.8% | 90.4% | 87.7% | 96.7% | 94.2% | 102% | –
2 | COc1cc(C=Nc2cc(Cl)cc(Cl)c2)ccc1N(CCCl)CCCl | 113% | 87.6% | 66.6% | 148% | 63% | 63.3% | 65.2% | 88.1% | 56.4% | 58.9% | 41.2% | 75% | 90.5% | 105% | 99.5% | 91.1% | 91.1% | 93.5% | 56.7%
3 | CC(=O)/C=C/c1ccc2c(c1)OCO2 | 107% | 98.1% | 100% | 99.7% | 97.5% | 91.5% | 118% | 104% | 94.1% | 103% | 98.3% | 91.5% | – | 106% | 104% | 106% | 109% | 106% | 118%
4 | OCCCCCNC1CCCCC1 | 80.7% | 105% | 87.5% | 86.5% | 94.1% | 101% | 105% | 91.7% | – | 83.9% | 89.7% | 102% | 103% | 86.3% | 103% | 102% | 125% | – | 103%
5 | ClCCN(CCCl)c1ccc(OCc2ccccc2)cc1 | 114% | 30.8% | 38.6% | 96.3% | 17.7% | 11.4% | 68.9% | 10.6% | 14.4% | 11.7% | -8.12% (active) | 64.8% | 55.8% | 89% | 78.7% | 65.2% | 78% | 96.6% | 76.7%
6 | CC1CN1CCCCN1CC1C (configuration not stated) | 80.6% | 109% | 98.4% | 88.8% | 107% | 102% | 107% | 77.4% | – | 86.2% | 81.5% | 94.4% | 102% | 102% | 112% | 103% | 103% | – | 107%
7 | NC1CC2CCCCC2CC1(O)c1ccccc1 (configuration not stated) | 100% | 101% | 83.9% | 96.6% | 104% | 107% | 89.8% | – | 96% | 85.7% | 90.7% | 93.6% | 98.6% | 95.4% | 102% | – | 109% | 102% | 102%
8 | O=C1C=C(N2C3C4CCC(C4)C32)C(=O)C=C1c1ccccc1 (configuration not stated) | 87.8% | 93.8% | 90.8% | 142% | 73.4% | 58% | 49.3% | – | 0.362% (active) | 2.18% (active) | 0.878% (active) | 53.1% | 72.4% | 102% | 48% | 88.9% | 74.5% | 102% | –
9 | O=C(c1ccccc1O)c1[nH]c(Cl)c(Cl)c1-n1c(C(=O)c2ccccc2O)cc(Cl)c1Cl | -36.9% (active) | -14.2% (active) | -3.72% (active) | 6.68% (active) | -9.76% (active) | -11.1% (active) | -33.3% (active) | – | 3.92% (active) | -1.12% (active) | 8.12% (active) | – | 8.28% (active) | 18.5% | 14.5% | -5.75% (active) | – | -16.9% (active) | 23%
10 | N/C(=N\N=C\c1ccc(-c2ccccc2)cc1)N[N+](=O)[O-] | 47.1% | 53.3% | 45.2% | 44.6% | 52.5% | 27.5% | 5.42% (active) | -16.2% (active) | 11.9% | 5.54% (active) | 5.79% (active) | 20.1% | 42.6% | – | 61.5% | 35.4% | -19.8% (active) | 44.3% | 34.6%
11 | O=C1CN=C(c2ccc(Cl)cc2)c2sccc2N1 | 107% | 96.2% | 84.6% | 99.7% | 104% | 97.9% | 102% | 98.3% | 97.4% | 95.6% | 87.1% | 97.7% | 101% | 104% | 102% | 113% | 109% | 99.6% | 108%
12 | CCC1CN1CCCCN1CC1CC (configuration not stated) | 118% | 95.2% | 92.6% | 104% | 100% | 99.6% | 115% | 123% | – | 108% | 104% | 102% | – | 102% | 102% | 110% | 107% | – | 102%
13 | O=C([O][Hg][c]1ccccc1)c1ccccc1 | -33.3% (active) | -85.4% (active) | -92.2% (active) | -86.5% (active) | -90.5% (active) | -89.3% (active) | 40.7% | -53.5% (active) | -33.8% (active) | -27.5% (active) | -7.13% (active) | -36.7% (active) | – | -82.3% (active) | -1.64% (active) | – | -94.4% (active) | 12.9% | -64% (active)
14 | CC(=O)[O][Hg][c]1c(N)c(C)cc(C)c1F | 11.6% | 5.86% (active) | 35.1% | 97.4% | 62.9% | – | 101% | -12.7% (active) | -6.01% (active) | -11.2% (active) | -11.2% (active) | -12.3% (active) | -29.5% (active) | 47.3% | 42% | 69.8% | -45.8% (active) | 26.8% | -32.7% (active)
15 | O=C(NCCN1CC1)C(=O)NCCN1CC1 | 97.1% | 87.3% | 96.4% | 83.6% | 67.9% | 20.9% | 105% | 63.1% | 56.8% | 55.3% | 19% | 98.5% | 69.3% | 104% | 106% | 98% | 99.6% | 107% | 78.5%
16 | Cc1cc(N(CCCl)CCCl)ccc1C=Nc1ccc(-c2csc(Cc3ccccc3)n2)cc1 | 109% | 49% | 30.7% | 84.5% | 50.8% | 25.4% | -45.8% (active) | 30.7% | 33.9% | 27.2% | 27.2% | 58.5% | 65% | – | 64% | 56% | 75.2% | 106% | 61.7%
17 | CC(C)=CCC/C(C)=C/C=N\N=C(/N)N[N+](=O)[O-] | 92.9% | 100% | 69.7% | 87.4% | 109% | 84.9% | 83.9% | 113% | 93.3% | 90.9% | 83.6% | 93.6% | 104% | 103% | 93.4% | 98.9% | 101% | 99.8% | 99.5%
